Reference: PubChem BioAssay (Tox21)
Results filed as inconclusive are left out. More than one record can exist for a structure, and the calls need not agree. The source made the active and inactive calls. Unless noted, calls follow the shape of the full dose curve.

Columns and labels:
[1] = biological target: Estrogen receptor beta (Homo sapiens) (UniProt Q92731); assay: qHTS assay to identify small molecule agonists of the estrogen receptor beta (ER-beta) signaling pathway (AID 1259377; active = well fitted activation curve with a large enough effect in the signal ratio in the repeat runs, not every such curve was filed as active; the % refers to the signal ratio); conditions: ER-beta-UAS-bla HEK293T, beta-lactamase FRET ratio, 16 h; series mostly up to 92.4 µM
Chain of Estrogen receptor beta (Homo sapiens) (Q92731 whole entry, looked up): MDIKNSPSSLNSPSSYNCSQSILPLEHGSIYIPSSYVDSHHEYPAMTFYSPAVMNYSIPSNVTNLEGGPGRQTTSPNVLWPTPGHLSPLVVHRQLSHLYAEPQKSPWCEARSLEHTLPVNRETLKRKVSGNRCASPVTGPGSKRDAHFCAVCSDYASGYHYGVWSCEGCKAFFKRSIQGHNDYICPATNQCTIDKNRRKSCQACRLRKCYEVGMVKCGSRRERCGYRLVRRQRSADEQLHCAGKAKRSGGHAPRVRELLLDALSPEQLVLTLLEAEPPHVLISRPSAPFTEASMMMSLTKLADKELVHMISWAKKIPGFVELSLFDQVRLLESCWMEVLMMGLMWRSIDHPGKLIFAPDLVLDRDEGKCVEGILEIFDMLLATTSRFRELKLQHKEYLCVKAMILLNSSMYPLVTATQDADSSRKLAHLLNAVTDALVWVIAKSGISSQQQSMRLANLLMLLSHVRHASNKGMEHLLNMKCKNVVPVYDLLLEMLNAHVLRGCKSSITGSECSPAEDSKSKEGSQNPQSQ
Outline: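 Screening used GripTite ER-beta-UAS-bla cells held in 2% charcoal-stripped FBS medium. After overnight (16 hr) compound incubation at 37C, beta-lactamase activity was detected with a FRET substrate by fluorescence.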

[2] = biological target: Estrogen receptor beta (Homo sapiens) (UniProt Q92731); assay: qHTS assay to identify small molecule antagonists of the estrogen receptor beta (ER-beta) signaling pathway (AID 1259378; active = well fitted inhibition curve with a large enough effect in the signal ratio in the repeat runs, not every such curve was filed as active; the % refers to the signal ratio); conditions: ER-beta-UAS-bla HEK293T, beta-lactamase FRET ratio, 16 h; series mostly up to 92.4 µM
Outline: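 ER-beta-UAS-bla HEK293T (GripTite) cells in 2% charcoal-stripped FBS medium were preincubated 6 hr at 37C, dosed with compound, then stimulated with 1 nM E2 (final) for 16 hr; beta-lactamase reporter read by B/G FRET fluorescence after 2 hr substrate loading.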

[3] = qHTS assay to identify small molecule agonists of the androgen receptor (AR) signaling pathway in the presence of an antagonist - cell viability counter screen (AID 1259379; active = well fitted curve in the direction sought with a large enough effect in the repeat runs; an effect the other way counts as inactive or inconclusive;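 also: MDA-kb2 human breast cancer cells carrying an MMTV luciferase reporter; nearly all actives have a fitted effect of over 25% in size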); conditions: MDA-kb2 viability, CellTiter-Fluor, 16 h; series mostly up to 92.4 µM
Outline: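 Cytotoxicity is assessed by CellTiter-Fluor in MDA-kb2 cells carrying an MMTV-driven luciferase reporter. Cells receive 3.0uM nilutamide plus compounds at 15 concentrations and incubate 16 hr at 37C without CO2 before fluorescence reading.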

[4] = biological target: Androgen receptor (Homo sapiens) (UniProt P10275); assay: qHTS assay to identify small molecule agonists of the androgen receptor (AR) signaling pathway in the presence of an antagonist (AID 1259381); conditions: MDA-kb2 MMTV-luciferase, AR agonist + nilutamide, 16 h; series mostly up to 92.4 µM; also: nearly all actives have a fitted effect of over 15% in size
Chain of Androgen receptor (Homo sapiens) (P10275 whole entry, looked up): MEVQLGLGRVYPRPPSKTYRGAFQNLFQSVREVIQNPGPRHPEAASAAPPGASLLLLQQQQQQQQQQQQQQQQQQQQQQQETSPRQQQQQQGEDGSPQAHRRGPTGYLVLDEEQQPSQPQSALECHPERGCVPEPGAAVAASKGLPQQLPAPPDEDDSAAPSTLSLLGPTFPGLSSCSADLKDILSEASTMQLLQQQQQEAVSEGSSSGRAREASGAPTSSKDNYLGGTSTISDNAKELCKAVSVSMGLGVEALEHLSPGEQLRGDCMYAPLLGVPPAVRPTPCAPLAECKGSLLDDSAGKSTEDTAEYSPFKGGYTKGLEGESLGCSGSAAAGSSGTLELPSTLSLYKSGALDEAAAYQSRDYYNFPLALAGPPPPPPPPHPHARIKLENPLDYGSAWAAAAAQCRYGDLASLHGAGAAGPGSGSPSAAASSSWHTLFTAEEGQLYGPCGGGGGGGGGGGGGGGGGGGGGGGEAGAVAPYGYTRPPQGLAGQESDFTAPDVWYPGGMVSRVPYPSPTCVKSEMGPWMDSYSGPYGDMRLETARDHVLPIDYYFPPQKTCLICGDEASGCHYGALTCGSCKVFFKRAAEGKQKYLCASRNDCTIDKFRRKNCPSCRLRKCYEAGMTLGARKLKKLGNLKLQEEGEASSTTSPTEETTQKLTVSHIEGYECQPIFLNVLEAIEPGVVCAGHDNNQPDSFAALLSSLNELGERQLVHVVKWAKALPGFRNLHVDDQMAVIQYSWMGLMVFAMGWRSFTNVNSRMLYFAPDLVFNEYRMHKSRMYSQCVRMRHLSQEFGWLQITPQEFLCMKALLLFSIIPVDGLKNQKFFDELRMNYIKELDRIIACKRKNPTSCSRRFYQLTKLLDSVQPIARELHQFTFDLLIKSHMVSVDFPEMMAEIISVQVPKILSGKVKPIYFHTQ
Outline: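 Agonist-mode confirmation screen: human MDA-kb2 cells stably expressing luciferase under an MMTV promoter bearing AR and GR response elements, co-treated with 3.0uM nilutamide (final). Luminescence measured after 16hr compound incubation.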

[5] = qHTS assay to identify small molecule antagonists of the estrogen receptor beta (ER-beta) signaling pathway - cell viability counter screen (AID 1259382; active = well fitted curve in the direction sought with a large enough effect in the repeat runs; an effect the other way counts as inactive or inconclusive; also: nearly all actives have a fitted effect of over 55% in size); conditions: ER-beta-UAS-bla HEK293T viability, CellTiter-Glo luminescence, 16 h; series mostly up to 92.4 µM
Outline: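 Cytotoxicity counter screen multiplexed with the beta-lactamase antagonist assay: GripTite HEK293T ER-beta-bla cells were treated 16 hr with test chemicals in the presence of 1nM 17-beta-estradiol, and viability was measured by CellTiter-Glo.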

[6] = qHTS assay to identify small molecule agonists or antagonists of the thyroid stimulating hormone receptor (TSHR) signaling pathway - wild type cell line counter screen (AID 1259384); conditions: HEK293 wild type, cAMP HTRF counter-screen, stronger effect = higher value; series mostly up to 92.4 µM
Outline: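 Wild-type HEK293 cells were plated 18 h at 37 C/5% CO2, pin-dosed with compound plus Ro20-1724 medium, held 30 min at room temperature, then given cAMP-d2 and anti-cAMP-cryptate; fluorescence was read after 1 h. Fifteen concentrations, triplicate.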

[7] = biological target: Thyrotropin receptor (Homo sapiens) (UniProt P16473); assay: qHTS assay to identify small molecule antagonists of the thyroid stimulating hormone receptor (TSHR) signaling pathway (AID 1259385); conditions: TSHR-HEK293 cAMP HTRF, TSH-stimulated antagonist mode; series mostly up to 92.4 µM; also: nearly all actives have a fitted effect of over 20% in size
Chain of Thyrotropin receptor (Homo sapiens) (P16473 whole entry, looked up): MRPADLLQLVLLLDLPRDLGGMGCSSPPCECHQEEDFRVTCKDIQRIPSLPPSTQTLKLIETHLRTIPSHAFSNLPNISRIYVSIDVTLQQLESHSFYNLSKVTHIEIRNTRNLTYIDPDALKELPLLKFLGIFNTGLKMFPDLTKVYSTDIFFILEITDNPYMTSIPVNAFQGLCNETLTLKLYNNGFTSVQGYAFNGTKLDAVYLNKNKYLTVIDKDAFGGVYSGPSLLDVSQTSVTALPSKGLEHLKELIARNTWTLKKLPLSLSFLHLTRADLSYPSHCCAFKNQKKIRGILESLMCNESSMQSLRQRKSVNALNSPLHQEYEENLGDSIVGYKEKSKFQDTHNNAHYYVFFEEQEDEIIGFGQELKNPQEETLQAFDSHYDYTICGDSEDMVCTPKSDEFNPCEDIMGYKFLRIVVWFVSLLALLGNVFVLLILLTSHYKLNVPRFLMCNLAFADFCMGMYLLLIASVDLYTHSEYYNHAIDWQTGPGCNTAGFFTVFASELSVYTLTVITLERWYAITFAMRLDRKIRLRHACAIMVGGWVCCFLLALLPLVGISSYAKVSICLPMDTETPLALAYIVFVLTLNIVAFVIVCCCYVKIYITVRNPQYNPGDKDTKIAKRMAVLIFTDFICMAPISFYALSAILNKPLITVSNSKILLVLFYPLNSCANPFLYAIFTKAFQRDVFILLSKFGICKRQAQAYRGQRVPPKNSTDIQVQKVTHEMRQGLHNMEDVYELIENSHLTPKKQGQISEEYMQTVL
Outline: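 TSHR-HEK293 cells were plated and held 18 h at 37C/5% CO2, then given compound plus Ro20-1724 and stimulated with TSH at 1.5 ng/mL final. After 30 min at room temperature, cAMP was detected with cAMP-d2/anti-cAMP-cryptate (1 h) by fluorescence.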

[8] = qHTS assay to identify small molecule agonists of the estrogen receptor alpha (ER-alpha) signaling pathway in the presence of an antagonist - cell viability counter screen (AID 1259386; active = well fitted curve in the direction sought with a large enough effect in the repeat runs; an effect the other way counts as inactive or inconclusive;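 also: cells exposed to compounds for 22 h at 37 °C before the viability read; nearly all actives have a fitted effect of over 30% in size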); conditions: VM7Luc4E2 viability, CellTiter-Fluor fluorescence, 22 h; series mostly up to 92.4 µM
Outline: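 Cytotoxicity was measured in parallel with the ERE-luciferase agonist screen, in the same wells. The cells were VM7Luc4E2, which endogenously express ER-alpha, and treatment was with compounds plus 10.0nM ICI-182,780 for 22hr.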

[9] = biological target: Progesterone receptor (Homo sapiens) (UniProt P06401); assay: qHTS assay to identify small molecule agonists of the progesterone receptor (PR) signaling pathway (AID 1346784); conditions: PR-UAS-bla HEK293T, beta-lactamase FRET ratio, 16 h; series mostly up to 92.4 µM; also: nearly all actives have a fitted effect of over 30% in size
Chain of Progesterone receptor (Homo sapiens) (P06401 whole entry, looked up): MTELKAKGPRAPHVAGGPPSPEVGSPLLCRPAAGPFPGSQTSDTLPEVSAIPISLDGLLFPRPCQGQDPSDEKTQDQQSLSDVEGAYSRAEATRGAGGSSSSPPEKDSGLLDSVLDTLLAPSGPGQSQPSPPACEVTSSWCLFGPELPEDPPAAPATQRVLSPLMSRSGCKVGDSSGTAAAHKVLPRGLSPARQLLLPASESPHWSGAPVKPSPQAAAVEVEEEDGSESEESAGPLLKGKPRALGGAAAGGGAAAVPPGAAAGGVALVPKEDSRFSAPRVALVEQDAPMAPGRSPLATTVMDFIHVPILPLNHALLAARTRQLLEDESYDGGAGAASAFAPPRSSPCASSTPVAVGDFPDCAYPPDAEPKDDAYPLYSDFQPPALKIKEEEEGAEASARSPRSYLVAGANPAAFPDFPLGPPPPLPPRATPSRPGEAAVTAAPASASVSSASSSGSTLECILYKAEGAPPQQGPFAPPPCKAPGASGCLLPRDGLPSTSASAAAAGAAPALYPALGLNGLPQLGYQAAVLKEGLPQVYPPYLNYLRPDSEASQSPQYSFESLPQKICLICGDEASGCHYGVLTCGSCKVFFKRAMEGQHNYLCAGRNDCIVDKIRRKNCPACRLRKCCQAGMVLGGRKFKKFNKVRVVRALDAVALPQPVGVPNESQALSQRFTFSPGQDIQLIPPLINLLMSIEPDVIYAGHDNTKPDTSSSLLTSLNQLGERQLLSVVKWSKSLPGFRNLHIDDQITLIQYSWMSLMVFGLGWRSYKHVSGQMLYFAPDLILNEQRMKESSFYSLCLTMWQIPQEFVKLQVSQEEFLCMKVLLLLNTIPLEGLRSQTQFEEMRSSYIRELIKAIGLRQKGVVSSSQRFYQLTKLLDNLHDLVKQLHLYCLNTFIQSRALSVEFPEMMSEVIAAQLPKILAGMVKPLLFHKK
Outline: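 Seed PR-UAS-bla HEK 293T cells (2% charcoal-stripped FBS), incubate 6 hr at 37C; add compounds in DMSO, 16 hr at 37C; add LiveBLAzer B/G substrate, 2 hr RT; read fluorescence intensity.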

[10] = qHTS assay to identify small molecule antagonists of the progesterone receptor (PR) signaling pathway - cell viability counter screen (AID 1346798; active = well fitted curve in the direction sought with a large enough effect in the repeat runs; an effect the other way counts as inactive or inconclusive; also: nearly all actives have a fitted effect of over 50% in size); conditions: PR-UAS-bla HEK293T viability, CellTiter-Glo luminescence, 16 h; series mostly up to 92.4 µM
Outline: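 Measures cytotoxicity in parallel with the PR antagonist reporter read: HEK293T PR-UAS-bla cells get compound and R5020 for 16 hr, and remaining viable cells are quantified by CellTiter-Glo luminescence.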

[11] = qHTS assay to identify small molecule agonists of the progesterone receptor (PR) signaling pathway - cell viability counter screen (AID 1346799); conditions: PR-UAS-bla HEK293T viability, CellTiter-Glo luminescence, 16 h; series mostly up to 92.4 µM; also: nearly all actives have a fitted effect of over 45% in size
Outline: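 Using the same plates as the PR reporter screen, HEK293T PR-UAS-bla cells received compounds for 16 hr at 37C and were then lysed with CellTiter-Glo; luminescence was read 30 min later at room temperature.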

[12] = qHTS assay to identify small molecule antagonists of the TGF-beta/Smad signaling pathway - cell viability counter screen (AID 1346824; active = well fitted curve in the direction sought with a large enough effect in the repeat runs; an effect the other way counts as inactive or inconclusive; also: nearly all actives have a fitted effect of over 50% in size); conditions: SBE-bla HEK293T viability, CellTiter-Glo luminescence; series mostly up to 76.8 µM
Outline: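 SBE-bla HEK 293T cells were plated overnight at 37 C, then given compounds in DMSO plus TGF-beta1 (added as 0.25 ng/mL solution) for 5 hr. After the bla read, CellTiter-Glo was added to the same wells and luminescence read after 30 min at room temperature.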

[13] = qHTS assay to identify small molecule agonists of the TGF-beta/Smad signaling pathway - cell viability counter screen (AID 1346829; active = well fitted curve in the direction sought with a large enough effect in the repeat runs; an effect the other way counts as inactive or inconclusive; also: top concentration of the series differs between compounds; nearly all actives have a fitted effect of over 45% in size); conditions: SBE-bla HEK293T viability, CellTiter-Glo luminescence, 5 h; series mostly up to 76.8 µM
Outline: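 CellTiter-Glo luminescence readout; SBE-bla HEK 293T cells, overnight plating, compound 5 hr at 37 C/5% CO2, then bla substrate 2 hr RT, then CellTiter-Glo 30 min RT.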

[14] = qHTS assay to identify small molecule agonists of the TGF-beta/Smad signaling pathway (AID 1346859; active = well fitted activation curve with a large enough effect in the signal ratio in the repeat runs, not every such curve was filed as active; the % refers to the signal ratio); conditions: SBE-bla HEK293T, TGF-beta/Smad beta-lactamase reporter, 5 h; series mostly up to 76.8 µM
Outline: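 Beta-lactamase reporter activity downstream of Smad binding elements was measured in stably transfected HEK 293T cells; compounds were incubated for 5 hr, substrate for 2 hr at room temperature.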

[15] = biological target: Thyrotropin-releasing hormone receptor (Homo sapiens) (UniProt P34981); assay: qHTS assay to identify small molecule antagonists of the thyrotropin-releasing hormone receptor (TRHR) signaling pathway (AID 1346877; active = well fitted inhibition curve with a large enough effect in the repeat runs, not every such curve was filed as active); conditions: TRHR-HEK293, TRH-induced calcium fluorescence, antagonist mode; series mostly up to 51.3 µM
Chain of Thyrotropin-releasing hormone receptor (Homo sapiens) (P34981 whole entry, looked up): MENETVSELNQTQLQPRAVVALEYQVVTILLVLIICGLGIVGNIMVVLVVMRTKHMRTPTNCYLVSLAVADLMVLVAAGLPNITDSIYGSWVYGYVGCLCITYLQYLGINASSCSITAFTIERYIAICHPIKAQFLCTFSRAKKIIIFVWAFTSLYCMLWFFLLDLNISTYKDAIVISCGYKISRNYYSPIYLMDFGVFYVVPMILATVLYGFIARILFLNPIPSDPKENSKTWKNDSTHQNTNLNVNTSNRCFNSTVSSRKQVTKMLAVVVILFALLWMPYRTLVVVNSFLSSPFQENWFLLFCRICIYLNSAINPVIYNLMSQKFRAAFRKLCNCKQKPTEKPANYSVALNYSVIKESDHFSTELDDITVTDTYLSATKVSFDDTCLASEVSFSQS
Outline: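 Antagonism is measured as suppression of the calcium response to 1 nM TRH in TRHR-HEK293 cells that have been dye-loaded for 2 h at 37 °C after overnight plating. Each compound is tested at 15 concentrations in triplicate.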

[16] = biological target: Thyrotropin-releasing hormone receptor (Homo sapiens) (UniProt P34981); assay: qHTS assay to identify small molecule agonists of the thyrotropin-releasing hormone receptor (TRHR) signaling pathway (AID 1346891); conditions: TRHR-HEK293 calcium fluorescence, agonist mode; series mostly up to 57.6 µM;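 also: HEK293 cells expressing TRHR with calcium dye readout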
Outline: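 Overnight-plated (18 h, 37 °C, 5% CO2) TRHR-Hek293 cells; 2 h calcium dye at 37 °C; compound in DMSO; 3-min kinetic fluorescence read.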

[17] = qHTS assay to identify small molecule agonists of the estrogen receptor beta (ER-beta) signaling pathway - cell viability counter screen (AID 1259380; active = well fitted curve in the direction sought with a large enough effect in the repeat runs; an effect the other way counts as inactive or inconclusive; also: nearly all actives have a fitted effect of over 30% in size); conditions: ER-beta-bla HEK293T viability, CellTiter-Glo luminescence, 16 h; series mostly up to 92.4 µM
Outline: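 Cytotoxicity is measured in parallel with the reporter screen: after 16 hr compound exposure at 37C and a 2 hr LiveBLAzer step, CellTiter-Glo is added to the same ER-beta-UAS-bla HEK293T wells and luminescence read after 30 min.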

[18] = biological target: Estrogen receptor (Homo sapiens) (UniProt P03372); assay: qHTS assay to identify small molecule agonists of the estrogen receptor alpha (ER-alpha) signaling pathway in the presence of an antagonist (AID 1259383); conditions: VM7Luc4E2 cells, ERE-luciferase, +ICI-182,780, 22 h; series mostly up to 92.4 µM; also: nearly all actives have a fitted effect of over 15% in size; also: potency is read from the fitted curve at half-maximal effect; as to activation: top concentration of the series differs between compounds
Chain of Estrogen receptor (Homo sapiens) (P03372 whole entry, looked up): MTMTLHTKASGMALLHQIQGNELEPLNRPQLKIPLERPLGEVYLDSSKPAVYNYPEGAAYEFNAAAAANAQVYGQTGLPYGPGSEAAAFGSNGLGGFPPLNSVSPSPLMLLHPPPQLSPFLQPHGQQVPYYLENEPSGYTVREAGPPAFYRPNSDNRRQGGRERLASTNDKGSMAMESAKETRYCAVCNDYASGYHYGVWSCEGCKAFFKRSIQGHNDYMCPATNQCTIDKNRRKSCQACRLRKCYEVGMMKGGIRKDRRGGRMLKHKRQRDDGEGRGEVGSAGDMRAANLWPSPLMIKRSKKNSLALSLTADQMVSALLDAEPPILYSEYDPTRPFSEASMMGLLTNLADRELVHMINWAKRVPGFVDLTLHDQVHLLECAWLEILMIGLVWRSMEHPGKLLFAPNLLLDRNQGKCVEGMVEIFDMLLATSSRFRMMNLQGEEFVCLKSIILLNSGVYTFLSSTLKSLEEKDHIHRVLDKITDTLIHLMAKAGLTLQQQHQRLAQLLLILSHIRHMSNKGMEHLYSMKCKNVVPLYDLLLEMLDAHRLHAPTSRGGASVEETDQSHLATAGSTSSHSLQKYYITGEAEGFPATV
Outline: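 Agonist-mode confirmation in the presence of the ER antagonist ICI-182,780 at 10.0nM final. Breast-derived VM7Luc4E2 reporter cells were exposed to compounds for 22hr, and ERE-driven luciferase was quantified by luminescence.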

[19] = qHTS assay to identify small molecule antagonists of the sonic hedgehog signaling (Shh) pathway (AID 1259369); conditions: NIH/3T3 Gli1-Luc reporter, Shh antagonist, luminescence 24 h; series mostly up to 92.4 µM; also: nearly all actives have a fitted effect of over 45% in size; also: potency is read from the fitted curve at half-maximal effect
Outline: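 Cells are plated and held 4hr at 37 C, compounds (DMSO) are pinned in, conditioned medium is added to stimulate the pathway, and after 24hr luciferase reagent is added for 30min before luminescence is read.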

[20] = biological target: Progesterone receptor (Homo sapiens) (UniProt P06401); assay: qHTS assay to identify small molecule antagonists of the progesterone receptor (PR) signaling pathway (AID 1346795; active = well fitted inhibition curve with a large enough effect in the signal ratio in the repeat runs, not every such curve was filed as active; the % refers to the signal ratio); conditions: PR-UAS-bla HEK293T, beta-lactamase FRET ratio, 16 h; series mostly up to 92.4 µM
Outline: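 Screening used a GripTite HEK293T line with PR-responsive UAS-beta-lactamase. Cells were challenged with compound in the presence of 1 nM R5020 final for 16 hr at 37C; B/G FRET substrate, 2 hr room temperature, fluorescence.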

Measured: Potency

CN/C(=C\[N+](=O)[O-])NCCSCc1csc(CN(C)C)n1
not listed: [17] | [18] | [19] | [20]
inactive: all other assays above

C[Si]1(C)O[Si](C)(C)O[Si](C)(C)O[Si](C)(C)O1
not listed: [4] | [19] | [20]
inactive: all other assays above

CC(=O)OCc1ccco1
1.53 µM (active) and inactive: [19]
not listed: [2] | [3] | [4] | [15] | [16] | [17]
inactive: all other assays above

COc1ccc(OC)cc1
not listed: [1] | [2] | [4]
inactive: all other assays above

CC1(C)CC(N)CC(C)(CN)C1 (centres undefined)
13.9 µM (active) and inactive: [18]
not listed: [1] | [2] | [4]
inactive: all other assays above

Cc1ccc(S(=O)(=O)N=C=O)cc1
not listed: [4] | [19]
inactive: all other assays above

CCCCCCCCCCN
not listed: [2] | [3] | [4] | [18]
inactive: all other assays above

Cc1ccc([N+](=O)[O-])cc1S(=O)(=O)O
not listed: [2] | [3]
inactive: all other assays above

CCCCCCC=O
not listed: [1] | [2] | [3] | [4] | [17]
inactive: all other assays above

O=C(O)c1ccccc1C(=O)O
not listed: [1] | [2] | [4] | [15] | [16]
inactive: all other assays above

COCCCN
not listed: [1] | [2] | [4] | [17] | [20]
inactive: all other assays above

CC(=O)c1ccc(O)cc1
not listed: [1] | [3] | [4] | [20]
inactive: all other assays above

CC(O)CC(C)(C)O (centres undefined)
not listed: [1] | [2] | [4] | [6] | [7] | [18] | [20]
inactive: all other assays above

CCO[Si](CCCN)(OCC)OCC
not listed: [1] | [2] | [4] | [17]
inactive: all other assays above

CCOCCOCCOCCO
not listed: [2] | [3] | [4] | [18]
inactive: all other assays above

C=C(C)CNCC
not listed: [1] | [2] | [4] | [18]
inactive: all other assays above

O=C(O)CCCCCCCCC(=O)O
not listed: [1] | [2] | [3] | [4] | [18] | [20]
inactive: all other assays above
